Screening results from PubChem.
Many of the other results were omitted from the sample, so hits are more common in it than they were.
12-hLO inh: 12-hLO (ALOX12) enzyme inhibition; P18054; AID 1452; purified 12-hLO, xylenol orange hydroperoxide absorbance; Potency, µM (series often up to 57.1 µM), inactives show at the highest dose activity change, negative = inhibition, hits mostly inhibitors; actives 0.12% (n = 150,000); also: nearly all actives have a fitted effect of over 55% in size
Target sequence (P18054 whole entry, looked up): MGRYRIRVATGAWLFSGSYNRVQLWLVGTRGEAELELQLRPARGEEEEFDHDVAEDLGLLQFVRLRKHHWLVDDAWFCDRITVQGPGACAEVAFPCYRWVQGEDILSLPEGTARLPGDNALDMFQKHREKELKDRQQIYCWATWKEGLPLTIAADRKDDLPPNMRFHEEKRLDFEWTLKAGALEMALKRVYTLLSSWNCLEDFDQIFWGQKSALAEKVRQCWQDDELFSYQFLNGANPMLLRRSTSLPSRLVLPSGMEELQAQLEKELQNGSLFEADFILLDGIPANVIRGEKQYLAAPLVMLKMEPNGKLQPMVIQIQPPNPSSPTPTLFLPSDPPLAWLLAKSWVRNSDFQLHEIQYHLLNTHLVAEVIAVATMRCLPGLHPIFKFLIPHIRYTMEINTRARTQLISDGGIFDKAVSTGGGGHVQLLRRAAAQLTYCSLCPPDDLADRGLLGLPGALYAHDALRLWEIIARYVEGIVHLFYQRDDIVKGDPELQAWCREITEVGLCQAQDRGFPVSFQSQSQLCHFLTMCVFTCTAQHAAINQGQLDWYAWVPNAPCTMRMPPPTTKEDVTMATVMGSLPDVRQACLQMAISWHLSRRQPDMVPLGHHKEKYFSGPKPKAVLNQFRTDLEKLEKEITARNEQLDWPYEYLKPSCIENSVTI
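Hydroperoxide formation by human 12-lipoxygenase from 40 uM arachidonic acid was followed colorimetrically via ferric-xylenol orange complex, using the 573/405 nm absorbance ratio. Enzyme concentration was 150 nM, with 30 min reaction at room temperature.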
ALOX15B inhib: 15-hLO-2 (ALOX15B) enzyme inhibition; purified 15hLO-2, xylenol orange hydroperoxide absorbance; O15296; Potency, µM (titrated, usually from 57.1 µM), for inactives: at the top dose activity change, negative = inhibition, actives largely listed as inhibitors; actives 0.56% (n = 110,000); AID 881; also: nearly all actives have a fitted effect of over 60% in size
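Read-out: hydroperoxide product oxidises ferrous iron, measured as xylenol orange complex via the 573-to-405 nm absorbance ratio after 30 min. Reaction: 50 nM enzyme, 15 min compound preincubation, 45 uM arachidonic acid, 90 min RT, Hepes pH 7.5 with Triton X-100.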
An asterisk follows results filed as active; ? = inconclusive; nt = no result given; [ ] = remark or other dose. Calls follow the shape of the dose curve; as a rule, active = well fitted curve in the direction sought with a large enough effect; inconclusive = small, poorly fitted or top-dose-only effect, or another doubt; inactive = no such curve, though single readings can be large; an effect the other way counts as inactive or inconclusive. % is scaled to controls: 0 for no effect and ±100 for the full control effect; potency is read from the fitted curve at half-maximal effect.

SMILES	12-hLO inh	ALOX15B inhib
CCc1ccc(O)c(N=Cc2ccccc2O)c1	?	16µM*
COCCn1c(=O)c(CCc2ccccc2)nc2cnc(Oc3cccc(Cl)c3)nc21	-5%	0%
COc1ccccc1/C=C\C=N\n1c(-c2ccc(Cl)cc2)n[nH]c1=S	-1%	nt
CCOC(=O)Cc1csc(SCn2nnc3ccccc3c2=O)n1	4%	-2%
O=C(NCC1COc2ccccc2O1)c1ccccc1 (stereo not given)	1%	-5%
CCCCCCCCCCCCC/C=C/[C@@H](O)[C@H](CO)N(C)C	-1%	nt
Oc1ccc(Nc2nc(-c3ccc4ccccc4c3)cs2)cc1	-24%	-6%
COc1ccccc1N1CCN(S(=O)(=O)c2ccc3c4c(cccc24)C(=O)N3C)CC1	1%	7%[2.29 µM]
COc1ccc(NC(=O)CSc2nc(O)cc(=O)n2-c2ccccc2OC)cc1	7.1µM*	-1%
O=C(NCCN1CCCCC1)c1ccc(-n2c(=O)c(=O)[nH]c3ccccc32)cc1	-6%	nt
Cc1ccc(-c2n[nH]c(=S)n2/N=C/C=C/c2ccccc2[N+](=O)[O-])cc1	-7%	13µM*
CN(C)c1ccc(N/C=C/C(=O)C(C)(C)C)cc1	-20%	25µM*
COC(=O)c1ccc(CCc2cc(O)ccc2O)cc1	3.5µM*	12%[11.4 µM]
C[C@@]12CCC(=O)C=C1CC[C@H]1[C@@H]2[C@@H](O)C[C@]2(C)[C@@H]1CC[C@@]2(O)C(=O)CO	5%[11.4 µM]	0%[11.4 µM]
CC1CCCC2(C1)NC(=S)c1c(sc3c1CCCC3)N2 (stereo not given)	-27%	13µM*
Cn1c(=Nc2ccccc2)sc2ccccc21	3%	14%
Nc1ccc(O)c2c(=O)cc(-c3ccccc3Cl)oc12	-5%[0.00818 µM]	-12%[0.0915 µM]
c1ccc2c(c1)Sc1ccccc1-n1cnnc1-2	-1%	nt
CCCCC/C=C\C/C=C\C=C\[C@@H](O)C/C=C\CCCC(=O)O	-2%	nt
CO[C@H]1C[C@@H]2CC[C@@H](C)[C@@](O)(O2)C(=O)C(=O)N2CCCC[C@H]2C(=O)OC([C@H](C)C[C@@H]2CC[C@@H](O)[C@H](OC)C2)CC(=O)[C@H](C)/C=C(\C)[C@@H](O)[C@@H](OC)C(=O)[C@H](C)C[C@H](C)/C=C/C=C/C=C/1C (stereo not given in full)	-3%[0.00818 µM]	-15%[0.0915 µM]
Cc1ccc(C#N)cc1	-3%	-1%
O=S(=O)(Nc1ccc(Cl)cc1Cl)c1cc(Cl)ccc1Cl	-8%	nt
O=C(O)CCC[C@H](O)\C=C/C=C/C=C/[C@H](O)C/C=C\CCCCCO	-1%	nt
CCCCC1=CC2=C(OC(C)=O)C(=O)C(C)(OC(=O)c3ccc(Cl)nc3)C(=O)C2=CO1 (stereo not given)	-3%	nt
CN(C)CCNC(=O)c1ccc(Cc2nc3ccccc3[nH]2)cc1	1%	nt
SMILES	12-hLO inh	ALOX15B inhib
CCOc1cc(/C=C2\C(=O)N(c3ccc(C(N)=O)cc3)N=C2C)ccc1OC(=O)c1cccs1	-18%	5µM*
COc1ccc(-c2nc3c(c4c2C[C@H](c2ccccc2)OC4)CN(C(=O)NCc2ccco2)CC3)c(C)c1	-3%[11.4 µM]	nt
CCCC[C@]1(C2CCCC2)Cc2cc(OCC(=O)O)c(Cl)c(Cl)c2C1=O	-12%	-17%
O=C(NC(=S)NCC1COc2ccccc2O1)c1ccccc1 (stereo not given)	13µM*	nt
CS(=O)(=O)CCCCN=C=S	0%	-2%
COc1cccc(C(=O)Nc2ccc(C)cc2)c1	2%	-1%
COC(=O)C1(C(=O)OC)C[C@@H]2CON=C2[C@H]1c1ccccc1	2%	nt
CC(=O)N1CCN(c2ccc(NCc3ccc(C)s3)cc2)CC1	11µM*	13µM*
S=C(Nc1ccc(Br)cc1)NC1CCCC1	-4%	nt
Cc1ccc(NC(=O)c2ccc(Cl)c(N3C(=O)C=CC3=O)c2)cc1	?	0.32µM*
Cc1c(C(C)(C)C)c(C=S)n2ccccc12	-18%	16µM*
Nc1ccc(O)cc1C(=O)OCC(=O)C12CC3CC(CC(C3)C1)C2	?	5µM*
CCCCc1nc2c(c3c1C[C@H](C)OC3)CN(S(=O)(=O)c1c(C)noc1C)CC2	-2%[11.4 µM]	nt
O=C(CN1C(=O)CCC1=O)Nc1ccc(Br)cc1	5.6µM*	7%
O=c1cc(-c2ccccc2Cl)oc2c(NS(=O)(=O)c3cc(Cl)cc(Cl)c3O)ccc(O)c12	0.28µM*	16µM*
Cc1ccc(O)c(C=Nc2cc(C)ccc2O)c1	-12%	nt
CC1(C)Cc2[nH]c(=S)c(C#N)cc2CO1	?	16µM*
CC(C)(C(=O)O)c1ccc([C@@H](O)CCCN2CCC(C(O)(c3ccccc3)c3ccccc3)CC2)cc1	3%	-1%
O=C1C=CC(=O)C2=C1C1c3ccccc3C2c2ccccc21	?	2µM*
CCOc1ccccc1-c1ccc(C(=O)O)o1	-3%[0.00818 µM]	1%[0.0915 µM]
COc1ccc(-c2nc3c(c4c2C[C@H](c2ccccc2)OC4)CN(C(=O)Cc2cccs2)CC3)c(C)c1	-3%[11.4 µM]	nt
CC(=O)OCC1OC(Oc2cc(OC(C)=O)c3c(=O)cc(-c4ccc(OC(C)=O)c(OC(C)=O)c4)oc3c2)C(OC(C)=O)C(OC(C)=O)C1OC(C)=O (stereo not given)	-1%	-19%
O=C(OCC(=O)N1CCN(C(=O)c2ccco2)CC1)c1cc(-c2ccc(Cl)c(Cl)c2Cl)nc2ccccc12	4%	-8%
C[C@H](NC(=O)/C(C#N)=C/c1ccc(O)c(O)c1)c1ccccc1	20µM*	?
CC1=CC2=NC(=O)/C(=C\c3ccc(-c4cccc(Cl)c4)o3)C(=N)N2O1	0%	nt
SMILES	12-hLO inh	ALOX15B inhib
CC(=O)[C@]1(O)Cc2c(O)c3c(c(O)c2[C@@H](O[C@H]2C[C@H](N)[C@H](O)[C@H](C)O2)C1)C(=O)c1c(O)cccc1C3=O	-4%[0.00818 µM]	24%[0.0915 µM]
CCN(CC)C(C)CN1c2ccccc2Sc2ccccc21 (stereo not given)	13µM*	13µM*
COCCn1c(=O)c(-c2cc(F)cc(F)c2)nc2cnc(N3CCN(C)CC3)nc21	nt	1%
O=C1N/C(=C/c2ccc(N3CCOCC3)cc2)C(=O)N1Cc1ccc(F)cc1	-6%	?
Cn1cc(-c2nc3cnc(Oc4ccccc4)nc3n(C)c2=O)c2ccccc21	nt	-4%
N#CCCn1c(=O)c(-c2ccc(F)cc2)nc2cnc(N3CCOCC3)nc21	nt	-9%
CC(C)C(=O)NC(c1ccco1)c1ccc2cccnc2c1O (stereo not given)	10µM*	29%
CCN(CC)CCCNC(=O)c1ccc(-n2c(=O)c(=O)[nH]c3ccccc32)cc1	3%	nt
CC1CCN(C(=O)N2c3ccccc3Sc3ccccc32)CC1	-6%	6%
O=C(NC1CCN(C(=O)N2c3ccccc3Sc3ccccc32)CC1)c1ccccc1F	?	16µM*
COc1ccc(C(C)C(=O)c2ccc(O)cc2O)cc1 (stereo not given)	-7%	-7%
S=C1NCCc2ccccc2C1c1ccccc1Cl (stereo not given)	-27%	nt
CCCCCCCCCCCCC1CO1 (stereo not given)	-5%	-1%
COC(=O)[C@H](CCSC)NC(=O)Nc1cc(C)ccc1C	5%	-1%
O=C1OC(c2ccccc2)c2ccccc21 (stereo not given)	-2%	nt
COc1ccccc1-n1c(SCC(=O)Nc2cccc3ccccc23)nc(O)cc1=O	-17%	-13%
O=C(Nc1ccc(NC(=S)NC(=O)c2cccs2)cc1)c1ccccc1	-2%	nt
